Results on 15 compounds are retold here after PubChem BioAssay (NCI).

In this assay the test system is MDA-MB-468 breast. The experiment in a line: NCI-60 one-dose screen, 48 h (100 = growth as untreated, 0 = no growth, -100 = all killed). The settings on record: 10 µM unless noted.

The structures appear in SMILES notation. About 83,000 compounds went through this panel and 20% of them were active in at least one assay; those are over-represented in the sample as a whole.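 Results are percent growth after 48 hours of single-concentration exposure. 100 means growth as in untreated cells, lower positive values show inhibition; negative values down to -100 show cell death.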 A number with no mark means an inactive call. Active and inactive are the calls of the source. How the source made its calls: active means growth percent below 10; inactive means the rest.

As for `COP(=S)(OC)Oc1ccc(SC)c(C)c1`, the growth was 108%.
As for `CC1(C)N=C(N)N=C(N)N1c1cccc(C(=O)Nc2cccc(S(=O)(=O)F)c2)c1`, the growth was 94.6%.
Then `Cc1cc(N)ccc1N`, with 86.4%.
Then `COC(=O)[C@@H](C)C[C@H](Cc1ccc2ccccc2c1)NC(=O)c1csc([C@@H](C[C@H](C(C)C)N(C)C(=O)[C@@H](NC(=O)[C@H]2CCCCN2C)C(C)C)OC(C)=O)n1`, with 67%; and `CN(C)CC1(N)C(=O)NC(=O)NC1=O`, with 94.6%.
Then `O=C(O)C1(Br)CC12c1ccccc1-c1ccccc12` (stereo not given), with 98.7%.
Turning to `C=CCC1(CC)C(=O)NC(=S)NC1=O`, the growth was 97.4%.
Then `CS(=N)(=O)CCC(N)C(=O)O` (stereo not given), with 106%.
Then `C[C@@H]1CCC2[C@@H](C)[C@H](OC(=O)CCC(=O)NCCNC(=O)Cc3cc(=O)oc4cc(N(C)C)ccc34)O[C@@H]3O[C@]4(C)CC[C@@H]1C23OO4` (stereo not given in full), with 63.7%; and `CC12CCC3C(CCC4Cc5[nH]c6ccccc6c5CC43C)C1CCC2O` (stereo not given), with 29.3%.
Then `CC[C@H](NC(=O)[C@H]1CCCCN1C)C(=O)N(C)[C@H](C[C@@H](OC(C)=O)c1nc(C(=O)N[C@@H](Cc2ccccc2)C[C@H](C)C(=O)O)cs1)C(C)C`, with 17.6%; and `CC1=C2C(=C[C@@](C)(C=O)[C@@H]2O)C(=O)[C@](C)(O)C12CC2`, with -66.7% (active).
As for `CN1C2CCC1[C@@H](COC(=O)c1ccccc1)[C@@H](O)C2` (stereo not given in full), the growth is 86.1%.
Then `CCCCCCCC(=O)OCC/C=C/C1OC1C1OC(=O)/C=C\C=C\c2nc(oc2C)/C=C(/C)CCC2OC2C1OC(=O)NC(C)=O` (stereo not given), with -51.1% (active); and `COC1OC(CO)C(O)C(O)[CH]1[Hg][O]C(C)=O` (stereo not given), with 72.2%.
